Assay outcomes from PubChem BioAssay.
Most compounds without a hit are left out; they make up all but 0.38% or so of the library.
Cdc42 wt: changes GTP binding to wildtype human Cdc42; GST-Cdc42 beads, Bodipy-GTP binding, flow cytometry; actives lie on both sides; actives 0.2% (n = 190,000); P60953; percent activity (GTP binding), % at 10 µM; AID 761;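 active = percent activity GTP binding at least 20 points away from the 100% baseline, either down as inhibitor or up as activator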;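 also: median bead fluorescence of bound Bodipy-FL-GTP at 100 nM; below 100% means less GTP binding so inhibitor and above means activator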
Target sequence (P60953 whole entry, looked up): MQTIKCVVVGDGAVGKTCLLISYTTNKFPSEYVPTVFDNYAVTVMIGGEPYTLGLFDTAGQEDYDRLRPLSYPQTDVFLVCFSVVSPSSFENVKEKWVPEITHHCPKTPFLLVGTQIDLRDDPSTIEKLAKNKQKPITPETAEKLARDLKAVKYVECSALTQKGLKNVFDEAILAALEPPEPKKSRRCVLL
Rab2 wt GTP: changes GTP binding to wildtype dog Rab2A, up or down | P61105 | GST-Rab2 wt beads, Bodipy-GTP binding, flow cytometry | GTP binding activity, % at 10 µM | actives 0.19% (n = 190,000) | AID 760;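 active = GTP binding activity at least 20 points away from 100%, either lowered or raised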
Rab7 wt modul: modulators of GTP binding to dog Rab7 wildtype GTPase; GTP binding activity (percent of control), % at 10 µM; GST-Rab7 beads, fluorescent GTP binding, flow cytometry; actives lie on both sides; untreated = 100%, excess cold GTP = 0%; AID 758; actives 0.055% (n = 190,000);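 active = fluorescent GTP binding to Rab7 beads changed by at least 20 points from the 100% baseline, either direction, mostly lower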;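 also: median green fluorescence of bound Bodipy-FL-GTP per Rab7 bead population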
HRas wt GTP bind: changes GTP binding to wildtype human HRas; actives 0.14% (n = 190,000); GTP binding activity, % at 10 µM; GST-Ras wt beads, Bodipy-FL-GTP binding, flow cytometry; actives lie on both sides; P01112;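 active = GTP binding activity at least 20% away from the 100% baseline, either lowered as inhibitor or raised as activator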
Target sequence (P01112 whole entry, looked up): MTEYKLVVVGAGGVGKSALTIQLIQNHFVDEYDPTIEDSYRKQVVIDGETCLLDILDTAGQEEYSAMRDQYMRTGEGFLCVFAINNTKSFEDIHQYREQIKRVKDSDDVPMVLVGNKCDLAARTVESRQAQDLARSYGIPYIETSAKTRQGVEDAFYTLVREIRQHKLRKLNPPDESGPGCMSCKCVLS
Rac1 wt GTP bind: alters GTP binding to wildtype human Rac1; actives 0.27% (n = 190,000); GST-Rac1 beads, fluorescent GTP binding, flow cytometry; actives lie on both sides; 0 = cold GTP competed, 100 = untreated; AID 757; GTP binding activity (% of control), % at 10 µM; P63000;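 active = GTP binding activity at least 20 points away from the 100% control level, either lower or higher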
Rac1 mut GTP: alters GTP binding to activated mutant human Rac1 | P63000 | GST-Rac1 activated beads, fluorescent GTP binding, flow cytometry; actives lie on both sides; 100% means binding = to untreated wells | percent activity (GTP binding), % at 10 µM | actives 0.11% (n = 190,000) | AID 764;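 active = GTP binding at least 20 percentage points away from the 100% baseline, in either direction, so actives lie on both sides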
Each line names hits and unclear results; the compound was inactive in the other large screens; [ ] = another dose, or the depositor's remark.

O=C(CSc1ncnc2ccccc12)NCc1ccc2c(c1)OCO2	none
COC(=O)c1cc(C(=O)OC)[nH]n1	none
COc1cccc2c(SCC(=O)N/N=C/c3ccc(O)cc3O)cc(C)nc12	Cdc42 wt 66, Rab2 wt GTP 66, HRas wt GTP bind 72, Rac1 wt GTP bind 66
Cc1cccc2sc(NNC(=O)c3cc(=O)c4ccccc4o3)nc12	Cdc42 wt 77, Rac1 mut GTP 74
COc1cc(-c2cc(=O)c3ccccc3o2)ccc1O	none
CCOC(=O)c1cc(-c2ccc(Cl)cc2)nc2c1c(=O)[nH]c(=O)n2CCOC	none
COc1cc(/C=N/NC(=O)c2sc(N)c(C#N)c2C)ccc1O	none
COc1ccc(CNC(=O)/C(C#N)=C2\N=C(NC(=O)c3cccs3)c3ccccc32)cc1	none
Cc1c(CCC(=O)O)c(=O)oc2cc(O)ccc12	none
O=C(O)c1cc([N+](=O)[O-])ccc1NCc1ccccc1Cl	Cdc42 wt 129[activator], Rab2 wt GTP 129[activator], HRas wt GTP bind 125[activator], Rac1 wt GTP bind 146[activator], Rac1 mut GTP 133[activator]
CCOc1ccccc1N1CCN(Cc2c(C)n(C)n(-c3ccccc3)c2=O)CC1	none
COc1ccccc1/C=C/C=N/NC(=O)c1ccc2nc[nH]c2c1	none
COC(=O)c1cc2nc(-c3ccc(OC)c(OC)c3)cc(C(F)(F)F)n2n1	none
CCOC(=O)c1cc([N+](=O)[O-])c([N+](=O)[O-])cc1NC(C)=O	Cdc42 wt 78.0
NC(=O)CN(c1ccc([N+](=O)[O-])cc1)S(=O)(=O)c1ccccc1	none
CCCN(CC1CC1)C(=S)Nc1ccc(Oc2ccccc2)cc1	Cdc42 wt 79.0
Cc1ccc(S(=O)(=O)/N=C(\N)Nc2nc(C)c3ccccc3n2)cc1	none
CN1/C(=C\C=C(/C#N)C(=O)Nc2ccc(Cl)cc2)C(C)(C)c2ccccc21	Rab2 wt GTP 133[activator]
Cc1cc(NCc2ccccn2)n2c(nc3ccccc32)c1C#N	Cdc42 wt 72, Rab2 wt GTP 70, Rab7 wt modul 78, HRas wt GTP bind 75, Rac1 wt GTP bind 66
Cc1sc(-c2ccncc2)nc1OC(=O)c1ccc(F)cc1F	none
C=C(C)COc1ccc(-c2n[nH]c(C)c2-c2ccc(Br)cc2)c(O)c1	Rac1 wt GTP bind 79
CC1=NC(=O)C(N=Nc2ccccc2)N1c1ccccc1 (stereo not given)	none
Cc1ccc(CSc2nnc(-c3ccccc3N)c(=O)[nH]2)cc1	Rac1 wt GTP bind 120[activator]
CCCCn1c(O)c(N=NC(=O)c2ccccc2NS(=O)(=O)c2cccs2)c2ccccc21	Rac1 mut GTP 78.0
Cn1cccc1-c1cc(C(=O)N/N=C/c2cccc(O)c2)[nH]n1	none
C/C(=C1/SC(=S)N(CCC(=O)O)C1=O)c1ccc(O)cc1	Rac1 mut GTP 77.0
COc1cc(NC2c3ccccc3C(=O)N2c2ccc(C)cn2)cc(OC)c1OC (stereo not given)	none
CCOC(=O)c1ccc(NC(=O)c2ccccc2[N+](=O)[O-])cc1	none
NC(=O)c1cc2nc(-c3ccco3)cc(C(F)(F)F)n2n1	Cdc42 wt 64.0, Rab2 wt GTP 63.0, HRas wt GTP bind 65.0, Rac1 wt GTP bind 68.0
N#Cc1ccc(N/N=C/c2ccccc2)c([N+](=O)[O-])c1	none
CCOC(=O)c1nc(Nc2ccc(C(C)=O)cc2)c2ccccc2n1	Rac1 wt GTP bind 78
CC1=NC(=O)C(N=Nc2ccccc2C(=O)O)N1c1ccccc1 (stereo not given)	Rac1 wt GTP bind 79
O=C(N1CCOCC1)C12CC3CC(C1)CC(n1cnc(Cl)n1)(C3)C2	none
CCCCCn1c(SCCc2ccccc2)nc2c1c(=O)[nH]c(=O)n2C	none
O=C1N(Cc2cccnc2)C[C@@H]2C[C@@H](c3ccc4nsnc4c3)N3CCC[C@@]123	none
O=c1[nH]c2ccccc2n1CCC1CCCCC1	none
Cc1ccc(N2C(=O)c3ccccc3C2Nc2cccnc2)nc1 (stereo not given)	Rac1 wt GTP bind 121[activator]
CC(C)C(NCc1c(Cl)cccc1Cl)C(=O)O (stereo not given)	Rac1 wt GTP bind 124[activator]
Cc1ccc(C(=O)Nn2c(O)c(C=C3N=c4ccccc4=N3)sc2=S)cc1	Cdc42 wt 73.0, HRas wt GTP bind 73.0, Rac1 wt GTP bind 72.0, Rac1 mut GTP 79.0
O=c1[nH]c2ccccc2c2nc3ccccn3c12	none
O=C(NCc1ccc2c(c1)OCO2)c1ccc(CSCc2cccc(Cl)c2)o1	Cdc42 wt 79.0
Cc1onc(-c2c(F)cccc2Cl)c1C(=O)N1CCOC12CCCCC2	none
Cc1c(C(=O)N/N=C/c2ccc(O)c(Br)c2)sc(N)c1C#N	Rab2 wt GTP 79, Rac1 wt GTP bind 76
COc1ccc(OCCN2C(=O)c3ccccc3C2=O)cc1	Rac1 wt GTP bind 127[activator]
COc1ccc2nc(NNC(=O)c3cc(=O)c4ccccc4o3)sc2c1	none
CCOc1ncccc1C(=O)OCc1cccc([N+](=O)[O-])c1	none
COC(=O)CSc1nc2cc(Cl)ccc2c(=O)n1C1CCCC1	Cdc42 wt 79.0
CC(C)Cn1c(N)c(C(=O)CSc2nc3ccccc3c(=O)n2CCCN2CCOCC2)c(=O)n(C)c1=O	none
CCOc1ccc(OCC)c(S(=O)(=O)NCc2ccccn2)c1	none
CC(C)(C)SCCNC(=O)CN(c1ccccc1)S(=O)(=O)c1ccc(F)cc1	none
c1ccc(Cn2c(NCc3ccncc3)nc3ccccc32)cc1	none
Cc1ccc2sc(NNC(=O)c3cc(=O)c4ccccc4o3)nc2c1C	Rac1 mut GTP 77
Cn1nc([N+](=O)[O-])c(C(C#N)c2ccccn2)c(Cl)c1=O (stereo not given)	Cdc42 wt 79.0, Rac1 mut GTP 61.0
COc1ccc(-c2cc(C(F)(F)F)n3nc(C(=O)O)cc3n2)cc1OC	Rac1 wt GTP bind 77.0
N#CC(c1ccc(Cl)nn1)c1ccc(Cl)cc1Cl (stereo not given)	Rac1 wt GTP bind 121[activator]
O=C1NC(=Nc2ccc(O)cc2)S/C1=C/c1ccco1	none
CC(NCc1ccc(N(C)C)cc1)C1CC2CCC1C2 (stereo not given)	none
Cc1ccc2c(CC(=O)N3CCN(S(=O)(=O)c4ccc5c(c4)OCCO5)CC3)coc2c1	none
